tim10-1 inh – tim10-1 yeast growth inhibition; AID 463190; 2.2% of 330,000 active; S. cerevisiae tim10-1 ts strain growth, BacTiter-Glo, 24 h; inhibition, % at 20 µM;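 active = inhibition of at least 40%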;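 note: mutant grown at 25 °C; 0% = DMSO wells with yeast and 100% = wells holding no yeast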
tim23-1 inh – tim23-1 yeast growth inhibition. S. cerevisiae tim23-1 growth, BacTiter-Glo luminescence, 24 h. 1.3% of 330,000 active. inhibition, % at 20 µM. AID 463212;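 active = growth inhibition of the mutant yeast at or above 50%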;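 note: temperature-sensitive mutant grown at 25 °C; plate controls were DMSO-treated mutant yeast for no effect and medium wells lacking yeast for full effect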
TIM10 inh – TIM10 yeast growth inhibition. S. cerevisiae TIM10 strain growth, BacTiter-Glo luminescence, 24 h. inhibition, % at 10 µM. 1.4% of 330,000 active. AID 463195;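 active = inhibition of 40% or more at the single tested concentration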;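 note: wild-type TIM10 isogenic control strain grown at permissive 25 °C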
Rce1 inhib – blocks yeast Ras-converting enzyme. calls only. yeast membranes, quenched prenylated peptide cleavage fluorescence. 0.27% of 290,000 active;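 active = fall in fluorescence gain of 50% or more versus controls, with final raw signal at or below 3038400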;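 note: plate controls were neutral control wells for no effect and wells lacking membranes for full effect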
Target sequence (Q03530 whole entry, looked up): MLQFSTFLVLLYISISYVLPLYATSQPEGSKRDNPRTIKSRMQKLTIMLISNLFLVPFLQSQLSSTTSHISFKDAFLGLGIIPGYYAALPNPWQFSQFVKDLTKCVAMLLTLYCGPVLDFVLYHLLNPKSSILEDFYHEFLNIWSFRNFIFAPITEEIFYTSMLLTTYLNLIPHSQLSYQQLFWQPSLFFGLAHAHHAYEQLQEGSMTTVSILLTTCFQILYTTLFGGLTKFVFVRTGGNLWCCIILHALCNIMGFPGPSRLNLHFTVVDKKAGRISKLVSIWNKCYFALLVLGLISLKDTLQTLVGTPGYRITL
PfHsp90 set2 – reduces growth (ATP signal) of yeast expressing P. falciparum Hsp90; 0.32% of 310,000 active; inhibition, % at 9.4 µM; AID 504621; S. cerevisiae expressing PfHsp90, BacTiter-Glo ATP, 48 h; yeast lacking PDR1 and PDR3 efflux regulators;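 active = every replicate shows inhibition above about 80%, whatever the replicate mean, limit read from the data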;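 note: 0% = DMSO neutral controls and 100% = 20 µM radicicol positive controls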
tim10-1 confirm – tim10-1 yeast growth inhibition, confirmed; AID 463213; 56% of 7,400 active; shares compounds with tim10-1 inh; inhibition, % at 20 µM; S. cerevisiae tim10-1 ts strain growth, BacTiter-Glo, 24 h;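 active = inhibition of yeast growth at or above a set limit in either of two repeat tests at 20 µM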;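 note: tim10-1 mutant grown at permissive 25 °C to find synthetic lethal compounds; 0% = DMSO yeast wells and 100% = medium wells without yeast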
tim10 confirm – TIM10 yeast growth inhibition, confirmed. shares compounds with TIM10 inh. S. cerevisiae tim10 strain growth, BacTiter-Glo luminescence, 24 h. inhibition, % at 10 µM. 63% of 4,600 active;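 active = inhibition of yeast growth at or above a set limit in either of two replicates at 10 µM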;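 note: this counterscreen used the strain with wild-type TIM10; 0% = yeast with DMSO and 100% = medium wells lacking yeast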
tim23-1 conf – confirmation of tim23-1 mutant yeast growth inhibitors; shares compounds with tim23-1 inh; S. cerevisiae tim23-1 growth, BacTiter-Glo luminescence, 24 h; inhibition, % at 20 µM; 83% of 4,400 active; AID 463218;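 active = inhibition above about 39% in either of two replicate wells at 20 µM, limit read from the data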;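 note: temperature-sensitive tim23-1 mutant grown at 25 °C; 0% = DMSO wells with yeast and 100% = medium wells without yeast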
Numbers without * were called inactive; i = inactive; · = not tested or not shown. Only some compounds are listed: those with a hit (about 3.7% of all), similar ones and a draw of the others.

SMILES	tim10-1 inh	tim23-1 inh	TIM10 inh	Rce1 inhib	PfHsp90 set2	tim10-1 confirm	tim10 confirm	tim23-1 conf
CCCCNc1c2c(nc3c(-c4ccccc4)c(C)nn13)CCC2	26.2	31.1	22.4	i	-30.1	·	·	·
Cc1cccc(N2CCN(C(=O)c3ccc4[nH]c(C)c(C)c4c3)CC2)c1C	13.4	29.0	19.0	·	-5.8	·	·	·
COc1ccc2nc(NC(=O)c3ccoc3C)sc2c1	58.1*	55.1*	46.5*	i	54.4	59.1*	31.8*	61.1*
O=C(Nc1ccccc1)c1ccccc1OCc1ccc(F)cc1	6.2	17.8	5.2	i	-10.8	·	·	·
Oc1ccc(N=Nc2ccccc2)o1	67.0*	68.1*	18.0	i	9.2	67.0*	·	74.6*
CCOC(=O)c1cnc2c(OC)cccc2c1N1CC(C)CC(C)C1 (configuration not stated)	42.0*	71.0*	27.6	i	21.1	34.8*	·	51.5*
COc1c(O)c(O)c2oc(-c3ccccc3)cc(=O)c2c1OC	50.3*	58.8*	40.4*	·	30.3	33.0*	30.6*	55.5*
COc1cc(OC)c(C(=O)/C=C/c2ccccc2)c(O)c1O	50.8*	58.3*	39.4	i	-34.8	32.4*	·	62.9*
CCOC(=O)CCCCC1C(CCCC(=O)OCC)C=NN1C (configuration not stated)	·	·	·	·	-1.5	·	·	·
O=C(Nc1ccccc1C(=O)N/N=C/c1ccco1)c1ccc(F)cc1	41.6*	59.8*	31.4	i	57.0	52.5*	·	58.6*
S=C(NCc1ccc2c(c1)OCO2)NCc1ccc2c(c1)OCO2	9.9	18.8	15.2	i	-41.7	·	·	·
c1cncc(-c2nnc(-c3cccnc3)nn2)c1	50.1*	54.2*	36.3	i	·	40.2*	·	56.0*
CC1CC(C)(C)N2C(=O)C(=C(C#N)C#N)c3cccc1c32 (configuration not stated)	70.7*	70.0*	54.4*	i	-2.2	68.0*	42.6*	82.0*
CCOC(=O)Oc1ccc2c(=O)c(Oc3cccc(C)c3)coc2c1	55.7*	55.1*	40.9*	i	·	48.0*	41.3*	58.8*
CC(C)Cn1c(Cc2ccccc2)n[nH]c1=S	12.9	21.1	14.4	i	-35.9	·	·	·
O=Cc1c[nH]c2cccc(OCc3ccccc3)c12	58.7*	53.7*	8.7	·	-33.6	29.9*	·	18.2
O=C(Nc1ccccc1)C1=C[C@@H](c2ccc(Br)cc2)C[C@@H](OCCCCO)O1	43.0*	55.4*	32.7	i	-12.0	44.7*	·	54.0*
CC1CC2(CCCCC2)N2C(=O)C(=O)c3cccc1c32 (configuration not stated)	42.1*	69.1*	28.7	i	-21.4	52.2*	·	78.8*
C=C1[C@@H](CCO)N(S(=O)(=O)C(C)(C)C)C[C@@H]1C	·	·	·	·	-14.3	·	·	·
c1ccc(OCCN2CCNCC2)cc1	·	·	·	·	-10.1	·	·	·
CC(C)(C)N(Cc1ccccc1)C(=O)COC(=O)c1ccc([N+](=O)[O-])o1	45.0*	52.8*	26.8	·	-26.2	31.1	·	45.9*
O=C(CCSc1ccc(Cl)cc1)NC1CCCCC1	8.1	12.7	11.7	i	27.7	·	·	·
COc1ccc(/C=C/C(=O)OCC(=O)NCCNC(=O)COC(=O)/C=C/c2ccc(OC)cc2)cc1	5.6	-5.7	-6.5	i	-0.1	·	·	·
Cc1[nH]nc2c1C(c1ccc(-c3ccc(Cl)cc3)o1)C(C#N)=C(N)O2 (configuration not stated)	33.5	33.6	21.9	i	1.0	·	·	·
COc1cccc(C=O)c1OCCCOc1cccc2cccnc12	45.0*	65.2*	40.8*	i	-31.6	33.0*	34.4*	55.0*
SMILES	tim10-1 inh	tim23-1 inh	TIM10 inh	Rce1 inhib	PfHsp90 set2	tim10-1 confirm	tim10 confirm	tim23-1 conf
COC(=O)C[C@H]1c2ccccc2S(=O)(=O)N1c1cccc(OC)c1	-9.3	8.7	-8.3	i	-7.0	·	·	·
O=C(NC1CCS(=O)(=O)C1)c1cccc(Br)c1 (configuration not stated)	-0.9	6.0	0.0	i	·	·	·	·
CN(C1=C(NC(=O)c2ccc(Cl)cc2)C(=O)c2ccccc2C1=O)c1ccccc1	65.2*	67.8*	65.8*	i	-45.5	61.5*	-9.5	72.1*
OCC[C@H]1NCc2cc(CO)cc(-c3ccccc3)c21	·	·	·	·	2.8	·	·	·
Cc1cc2c(cc1S(=O)(=O)N(C)Cc1ccccc1)OCC(=O)N2	-4.9	-4.1	-8.7	i	3.2	·	·	·
COc1ccc(C/C(N)=N/OC(=O)c2cccs2)cc1	46.2*	85.2*	77.1*	i	-36.1	63.4*	73.8*	79.5*
CC(=O)Oc1ccc(N2C(=O)C3C4C=CC(CO)(O4)C3C2=O)cc1 (configuration not stated)	-0.7	6.8	-5.8	i	-77.7	·	·	·
O=C(/C=C/c1cccc([N+](=O)[O-])c1)NCc1ccc2c(c1)OCO2	-5.2	13.5	-15.1	i	-46.3	·	·	·
Clc1cccc(Cl)c1Cn1cnc2c(N3CCCCCC3)ncnc21	44.0*	50.1*	41.1*	i	-2.4	29.3	27.6*	47.2*
CC1CCc2c(sc(NC(=O)CSc3ncn[nH]3)c2C#N)C1 (configuration not stated)	-2.4	11.7	-3.1	i	11.0	·	·	·
COc1ccc2[nH]c3c(C)c4ccncc4c(C)c3c2c1	58.2*	50.1*	58.8*	·	11.8	25.5	70.7*	69.1*
COc1cccc(CSc2nc3ccccc3cc2C=O)c1	49.4*	71.2*	46.2*	i	-10.5	44.1*	53.0*	77.7*
C=CC[n+]1c(-c2ccc(Cl)cc2Cl)csc1Nc1c(C)n(C)n(-c2ccccc2)c1=O	48.8*	52.3*	30.1	i	-6.9	37.7*	·	49.0*
COC(=O)c1c(NC(=O)CN2CCC3(O)CCCCC3C2c2ccc(OC)cc2OC)sc(C)c1C (configuration not stated)	31.0	30.8	29.5	i	-18.0	·	·	·
O=C(N/N=C/c1c[nH]c2ccccc12)c1sc2ccccc2c1Cl	-23.8	39.2	25.5	i	·	·	·	·
Cc1ccc(-c2cc(-c3ccc(F)cc3)n[nH]2)c(O)c1	40.6*	60.9*	22.6	i	-12.1	45.5*	·	51.0*
Oc1c(C(c2ccccn2)N2CCC(Cc3ccccc3)CC2)cc(Cl)c2cccnc12 (configuration not stated)	43.4*	54.9*	26.9	i	·	27.7	·	68.5*
Cc1csc(NC(=O)c2cc3c(s2)CCCCC3)n1	46.0*	57.1*	41.7*	i	22.7	38.7*	36.8*	49.2*
Cc1cc2nnn(-c3nnc(-c4ccccc4)c4ccccc34)c2cc1C	13.4	1.7	7.1	i	1.9	·	·	·

Screening data as filed in PubChem.
